# From PubChem BioAssay AID504467 (National Center for Advancing Translational Sciences (NCATS), 2011)
# Out of some 330,000 compounds screened, about 7,700 (2.3%) were called active. Not shown: some 26% with an inconclusive outcome. Calls follow the shape of the dose curve; as a rule, active = well fitted inhibition curve with a large enough effect; inconclusive = small, poorly fitted or top-dose-only effect, or effect the other way; inactive = flat fitted curve, though single readings scatter. Many of the other results were omitted from the sample, so actives are more common in it than they were.
# Experiment: qHTS screen for small molecules that inhibit ELG1-dependent DNA repair in human embryonic kidney (HEK293T) cells expressing luciferase-tagged ELG1; also: nearly all actives have a fitted effect of over 55% in size
# Details: HEK293T ELG1-luciferase reporter, luminescence, 16 h, DNA damage induced by 5-fluorouridine; series mostly up to 46.1 µM; activity change, negative = inhibition: at the top concentration
# Outline: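 Quantitative HTS, concentration-response format. 2,000 cells/well co-treated with 5-fluorouridine and compound, 16 hr in 5% CO2 at 37 °C; ONE-Glo luminescence read after 30 min.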
# % is scaled to controls: 0 for no effect and ±100 for the full control effect; potency is read from the fitted curve at half-maximal effect.
SMILES,"activity change, negative = inhibition",Potency
C=CCn1c(SCc2nnc(-c3ccccc3)o2)nnc1C(O)c1ccccc1 (stereo unspecified),-0.318% (inactive),
CCN(C(=O)COC(=O)CCC(=O)c1cccs1)C1CCCCC1,0% (inactive),
COc1cccc(CCNC(=O)c2cccc(NC(=O)C3=C(C)OCCS3)c2)c1,,20.6 µM (active)
COC(=O)c1c(NC(=O)COC(=O)[C@@H](NS(=O)(=O)c2ccccc2)C(C)C)sc2c1CCC2,,25.9 µM (active)
CC(Oc1ccc(Cl)cc1Cl)C(=O)/C=C/N(C)C (stereo unspecified),2.25% (inactive),
CCOCC(=O)Nc1sc2c(c1C(=O)OCC)CCCC2,-28.6% (inactive),
CCN(C(=O)CSc1nc2ccccc2n1CC)C1CCS(=O)(=O)C1 (stereo unspecified),5.4% (inactive),
OC(COc1ccccc1)Cn1cc(Br)cn1 (stereo unspecified),11.2% (inactive),
CSc1ncccc1C(=O)Nc1ccc(C)cn1,12.8% (inactive),
CC1CC(=NNC(=O)C2COc3ccccc3O2)CC(C)(C)C1 (stereo unspecified),25.5% (inactive),
COc1ccc(CCNC(=O)COC(=O)c2cnc(Cl)c(Cl)c2)cc1,14.7% (inactive),
COc1cc(CN2CCN(Cc3ccc(C)cc3)CC2)c([N+](=O)[O-])cc1OC,,20.6 µM (active)
Cc1cccc(OCCCC(=O)Nc2ccc(S(=O)(=O)N3CCCC3)cc2)c1,,18.4 µM (active)
CCOC(=O)CC1C(=O)NCCN1c1nc2c(C)cccn2c(=O)c1/C=C1\SC(=S)N(C(C)CC)C1=O (stereo unspecified),,20.6 µM (active)
Cc1ccc(C)c(OCC(=O)N2CCN(C(=O)c3ccco3)CC2)c1,0.168% (inactive),
COc1cccc(CNC(=O)CCC2CCCN(C(=O)c3ccc(F)c(Cl)c3)C2)c1 (stereo unspecified),-27.6% (inactive),
O=C(CN1CCc2ccccc21)NC(c1ccccc1)c1ccccc1,-0.985% (inactive),
COc1ccc(-c2cc(C(=O)NCc3ccco3)no2)cc1OC,23.6% (inactive),
CCn1c(SCC(=O)Nc2ccccc2F)nc2c(c1=O)SC(C)C2 (stereo unspecified),-13.6% (inactive),
Cc1ccn2c(=O)c(NC(=O)c3cccc4ccccc34)c(C)nc2c1,,5.17 µM (active)
CC(=O)c1ccc(N2CCN(C(=O)CCc3ccccc3)CC2)cc1,6.73% (inactive),
O=C(NCCc1c[nH]c2ccccc12)C1CCN(Cc2ccc(Br)cc2)CC1,-14% (inactive),

SMILES,"activity change, negative = inhibition",Potency
Cc1ccc(NC(=O)c2ccc(S(=O)(=O)NCC3CCCO3)cc2)cc1C (stereo unspecified),-12.5% (inactive),
CC(=O)c1c(C)oc2ccc(NS(=O)(=O)c3ccc(C(=O)O)cc3)cc12,-1.04% (inactive),
Cc1[nH]c2ccccc2c1C(=O)COC(=O)C(C)C,13.3% (inactive),
COC(=O)CSC1=C(C#N)C(c2ccccc2OC)C(C(=O)OC)C(=O)N1 (stereo unspecified),2.99% (inactive),
COc1ccc(CCNc2nc(C)cc(C)n2)cc1OC,-0.316% (inactive),
CCCN(C(=O)c1nc2nccc(C)n2n1)c1c(N)n(Cc2ccccc2)c(=O)[nH]c1=O,7.75% (inactive),
COc1ccc(OC)c(CNC(=O)Cn2nc(C)c3c(C)n(-c4ccc(C)cc4)nc3c2=O)c1,,8.2 µM (active)
Cc1noc(/C=C/c2ccco2)c1S(=O)(=O)N1CCC(C(=O)Nc2ccc(Cl)cn2)CC1,,5.8 µM (active)
CCc1ccc2nc(N(CCCN(C)C)C(=O)c3ccc4c(c3)OCCO4)sc2c1,9.22% (inactive),
Cc1ccc(S(=O)(=O)N2CCC(C(=O)NCCC3=CCCCC3)CC2)cc1C,5.56% (inactive),
O=C(NCc1ccccc1CN1CCCC1)c1cccc(S(=O)(=O)Nc2ccc(F)cc2)c1,2.84% (inactive),
O=C(C(NS(=O)(=O)c1cccc2nsnc12)c1ccccc1)N1CCN(c2ccccc2)CC1 (stereo unspecified),,16.4 µM (active)
Nc1nc(NCc2ccccc2)n(-c2ccccc2)n1,,inactive
Cc1nn(-c2ccccc2)c2c1c(C)c(CCC(=O)NCC1CCCO1)c(=O)n2C (stereo unspecified),-27.6% (inactive),
Cc1ccc(C(=O)OCC(=O)N2CCCCCC2)cc1S(=O)(=O)N1CCOCC1,6.02% (inactive),
Cc1ccc(C)c(S(=O)(=O)N2CCN(C(=O)Nc3ccccc3)CC2)c1,-17.6% (inactive),
O=S(=O)(NCC1CN(S(=O)(=O)c2ccc3c(c2)OCCO3)C1)c1c(F)cccc1F,19.5% (inactive),
COc1ccccc1CNC(=O)C1CCN(c2nc3ccccc3o2)CC1,-24.9% (inactive),
CN(CC(=O)Nc1c(Cl)cccc1Cl)C(=O)CC1OC(=O)c2ccccc21 (stereo unspecified),10.4% (inactive),
CCOC(=O)C1CCN(c2ncnc3c2oc2ccc(Br)cc23)CC1,24% (inactive),
COc1ccc(C(=O)Nc2ccc(S(=O)(=O)Nc3onc(C)c3C)cc2)cc1OC,4.09% (inactive),
CCOc1ccc(C(=O)CCC(=O)Nc2ccncc2)cc1,-1.92% (inactive),

SMILES,"activity change, negative = inhibition",Potency
Cn1c(=O)n(C)c2cc(S(=O)(=O)Nc3ccc(F)cc3)ccc21,-1.4% (inactive),
CCOC(=O)N1CCN(C(=O)c2cc3c(-c4ccc(Cl)cc4)nn(C)c3s2)CC1,-25.1% (inactive),
COc1ccccc1C(=O)NCC(=O)OCC(=O)Nc1nnc(-c2ccccc2)o1,18.9% (inactive),
COc1ccc(C(C(=O)NC(C)(C)C)N(Cc2ccc(F)cc2)C(=O)CCC(=O)Nc2cc(C)on2)cc1 (stereo unspecified),13.4% (inactive),
CCCN(CCC)c1ccc(C(O)c2nnc(-c3ccccc3)o2)cc1 (stereo unspecified),,20.6 µM (active)
COc1cc(C(O)c2nc3ccccc3n2C)cc(OC)c1OC (stereo unspecified),5.28% (inactive),
COc1ccc(CN2C3CCCC2CC(NC(=O)c2cccc(F)c2)C3)cc1 (stereo unspecified),7.95% (inactive),
CCc1ccc2[nH]c(=O)c(Cc3ccccc3)c(O)c2c1,-6.81% (inactive),
CCCCn1nc(C(=O)Nc2cccc(C(=O)NC3CC3)c2)c2ccccc2c1=O,,13 µM (active)
COc1ccc(CC(=O)Nc2nc(-c3ccc(F)c(F)c3)cs2)cc1OC,-17.4% (inactive),
COc1ccccc1N1CCN(C(=O)c2cc(-c3ccc(Cl)c(Cl)c3)on2)CC1,22.4% (inactive),
COCC(C)n1c(SCC(=O)NC2CCCCC2C)nc2ccccc2c1=O (stereo unspecified),-8.42% (inactive),
CCOc1ccc(NC(=O)CSc2nc3c(c(=O)n2-c2ccccc2OC)SCC3)cc1,-1.1% (inactive),
c1ccc(-n2nnnc2NC2CCCCCC2)cc1,-0.841% (inactive),
O=C(COC(=O)c1cc[n+]([O-])cc1)Nc1ccc(Cl)c(C(F)(F)F)c1,-11.3% (inactive),
COCCn1c(SCC(=O)Nc2cc(Cl)ccc2OC)nc2c(c1=O)SC(C)C2 (stereo unspecified),,25.9 µM (active)
Cc1cccc(N2CC(C(=O)Nc3ccccc3N3CCCC3)CC2=O)c1C (stereo unspecified),-3.99% (inactive),
COc1ccccc1N1CCN(C(=O)c2ccc(NC3=NC4CS(=O)(=O)CC4S3)cc2)CC1 (stereo unspecified),7.13% (inactive),
Cc1cn(COC/C=C/c2ccccc2)c(=O)[nH]c1=O,9.83% (inactive),
Cc1nc(C(=O)Nc2ccc(Cl)cc2)sc1C1(C)CC(c2ccccc2)=NO1 (stereo unspecified),,18.3 µM (active)
COC(=O)c1ccc(CSc2ccc(S(=O)(=O)N3CCCCC3)cn2)cc1,14.1% (inactive),
Cc1ccc(C(=O)NNC(=O)CSc2nnc3ccccn23)cc1,15% (inactive),
